Data as given in PubChem BioAssay AID493169 (National Center for Advancing Translational Sciences (NCATS), 2011).
Results filed as inconclusive are left out. A call without a number means that no potency is given here. Active and inactive are the calls of the source. Calls follow the shape of the dose curve; as a rule, active = well fitted inhibition curve with a large enough effect; inconclusive = small, poorly fitted or top-dose-only effect; inactive = flat fitted curve, though single readings scatter.

Experiment: CHOP2 Reporter Counterscreen Assay for Inhibitors of Ubiquitin-specific Protease USP2a;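 also: activated enterokinase alone at 50 pM in a cell-free format rather than USP2a or CHOP2; nearly all actives have a fitted effect of over 55% in size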
Conditions: purified enterokinase, fluorogenic substrate, 485/531 nm; series mostly up to 38.3 µM
In short: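 Cell-free counterscreen with pre-activated enterokinase alone (50 pM final) in 20mM Tris-HCl pH 8.0, 2mM CaCl2, 2mM beta-mercaptoethanol, 0.05% CHAPS; compound preincubation 30 min RT, reporter substrate 25nM final, fluorescence read after 10 min (Ex 485/Em 531).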
Potency is read from the fitted curve at half-maximal effect.

Compound	Potency
Cc1ccc(C(=O)N/C(=C/c2cccs2)C(=O)NCc2ccco2)cc1	inactive
CCCCC(OC(=O)c1cc2occc2n1C)C(=O)NCC1CCCO1 (stereo not given)	inactive
O=[N+]([O-])/C(C(Cl)=C(Cl)Cl)=C(\Sc1ccccc1)N1CCCCC1	inactive
COc1ccc(NC(=O)CSc2nc3sc(C)cc3c(=O)n2C)c(OC)c1	inactive
O=C(COc1ccccc1)Nc1nnc(-c2ccc(Cl)s2)o1	inactive
CN(C)CCOCCP(=O)(c1ccccc1)c1ccccc1	inactive
CNc1sc(C(=O)c2ccc(F)cc2)c(N)c1-c1nc2ccccc2s1	inactive
O=C(O)c1cc(N2N=C(C(F)(F)F)/C(=C/C=C/c3ccco3)C2=O)ccc1Cl	3.98 µM (active)
Cc1ccc(NC(=O)c2cc(-c3ccco3)nc3ccccc23)cc1S(=O)(=O)N1CCOCC1	7.08 µM (active)
CCn1c(COc2ccccc2)nnc1SCC(=O)CC(=O)Nc1ccccc1OC	inactive
COc1ccc(CC(=O)c2ccccc2C(=O)O)cc1	inactive
COCCN1Cc2cccc(C(=O)N3CCN(c4cc(C)ccc4C)CC3)c2C1=O	inactive
CCCCNc1nc2ccccc2nc1NS(=O)(=O)c1cccs1	inactive
COc1ccc(CNS(=O)(=O)c2ccc(S(=O)(=O)N3CCCCC3)cc2)cc1	inactive
C=CC[C@H](CC(=O)N(CCO)Cc1ccccc1)C(=O)N[C@H](C)COC(=O)[C@@H](CC=C)CC(=O)OC(C)(C)C	inactive
Cc1c(NC(=O)C2CCCN(S(=O)(=O)c3cnc[nH]3)C2)c(=O)n(-c2ccccc2)n1C (stereo not given)	inactive
COc1ccccc1N1CCN(c2cc(C)nc3nc(C)nn23)CC1	inactive
CC(C)n1nc(C(=O)Nc2ccccc2N2CCOCC2)c2ccccc2c1=O	inactive
CCOc1ccccc1C(=O)Nc1nnc(C(C)C)s1	inactive
COc1ccc(-c2noc(CSc3nnc(Cc4ccccc4)n3-c3ccc(Cl)cc3)n2)cc1	inactive

Compound	Potency
CCCCCCCCCCOC(=O)Cn1c(COc2ccccc2)[n+](C)c2ccccc21	11.2 µM (active)
Cc1cc(SCC(=O)NC2CCCCC2)nc2ccccc12	inactive
Cc1noc(NS(=O)(=O)c2ccc(N3CC(O)=C(c4ccccc4)C3=N)cc2)c1C	inactive
COc1ccc(-c2nc(C#N)c(NCC3CCCO3)o2)cc1OC (stereo not given)	inactive
O=C(Nc1nc(-c2ccco2)c(-c2ccco2)s1)C1CC(=O)N(c2ccc3c(c2)OCCO3)C1 (stereo not given)	4.47 µM (active)
COc1ccc(C(=O)Nc2ccc(N3CCCC3)cc2)cc1OC	inactive
COc1cccc(NC(=O)Cc2ccccc2)c1	inactive
Cc1cc(C(=O)OCC(=O)c2cccc([N+](=O)[O-])c2)c2cccc(C)c2n1	inactive
Cn1c(C(=O)NCCCN2CCN(c3ccccc3F)CC2)cc2c(=O)n(C)c3ccccc3c21	inactive
Cc1ccc(C(=O)Nc2nnc(CC(=O)N/N=C/c3ccc(O)c(O)c3)s2)cc1	2.82 µM (active)
O=C(OCC(=O)N1CCCCC1)c1cc2ccccc2cc1O	inactive
NC1=NC2(CCC(c3ccccc3)CC2)n2c(nc3ccccc32)N1 (stereo not given)	inactive
O=C(CC1Oc2ccccc2NC1=O)NCc1ccc(Cl)cc1 (stereo not given)	inactive
CC1CCCCC1NC(=O)CSCC(=O)O (stereo not given)	inactive
COc1ccc(NC(=O)CN(Cc2ccccc2)S(C)(=O)=O)cc1	inactive
CCCNC(=O)NCc1ccc(N2CCCC2=O)cc1	inactive
CC(C)c1ccc(CCNC(=O)c2ccc([N+](=O)[O-])cc2)cc1	inactive
Cc1nc2ccccc2c2oc(C(=O)NCCN3CCN(C)CC3)cc12	inactive
CCOC(=O)Nc1ccc(S(=O)(=O)Nc2cc(C)nc(C)n2)cc1	inactive
O=C(O)C(Cc1ccccc1)N1C(=O)/C(=C/C=C/c2ccco2)SC1=S (stereo not given)	2.51 µM (active)
